In all, about 310,000 compounds went through this assay and about 11,000 (3.5%) were called active. Inconclusive results (about 4%) are left out. For the sample, actives were picked, then their nearest neighbours and some compounds at random. A number with no mark means an inactive call. Calls follow the shape of the dose curve; as a rule, active = well fitted inhibition curve with a large enough effect; inconclusive = small, poorly fitted or top-dose-only effect, or another doubt; inactive = no such curve, though single readings can be large or run the other way.
Potency is read from the fitted curve at half-maximal effect.

This experiment has as its target 4'-phosphopantetheinyl transferase ffp (Bacillus subtilis) (UniProt Q9F4F7). Nature of the experiment: qHTS Assay for Inhibitors of Bacillus subtilis Sfp phosphopantetheinyl transferase (PPTase).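 Also: the enzyme is Sfp with the accession as filed and its product quenches rhodamine fluorescence.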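 As to largest response in the series, negative = inhibition: 0% = enzyme reaction without inhibitor and -100% = no enzyme wells.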 Particulars: Biochemical Sfp PPTase activity. An excerpt: Assay Submitter: Michael Burkart, University of California, San Diego
Screening Center PI: Austin, C.P.
Screening Center: NIH Chemical Genomics Center [NCGC]
The covalent attachment of a phosphopantetheinyl (4'-PP) arm to a variety of synthases and other proteins is a key posttranslational protein modification. The 4'-PP is installed on the proteins post-translationally from coenzyme A (CoA) on a conserved serine residue by action of phosphopantetheinyl transferase (PPTase) enzymes. Phosphopantetheinylation is essential for synthase activity, and removal of the PPTase gene precludes natural product synthesis in microorganisms, or in the case of fatty acid biosynthesis, renders the organism unviable. PPTase enzymes belong to a distinct structural superfamily. Within bacteria, these enzymes are grouped into two classes based upon primary structure, the AcpS-Type and Sfp-Type PPTases.
Sfp-type PPTases, corresponding to an activator of surfactin production in Bacillus subtilis, are responsible for modifying type I polyketide and nonribosomal peptide synthases of prokaryotes. Sfp-type PPTases are responsible for the activation of a variety of pathogen-associated virulence factors. Among these compounds are toxins such as mycolactone from Mycobacterium ulcerans, siderophores such as vibriobactin from Vibrio cholerae or mycobactin from Mycobacterium tuberculosis, as well as the mycolic acids which form the waxy cell wall of Mycobacteria. The biosyntheses of these natural products are considered attractive targets for drug design.
In search of small molecule Sfp-PPTase inhibitors, a fluorescence quenching assay was developed for detection of Bacillus subtilis Sfp-PPTase enzymatic activity in a miniaturized high-throughput format. The consensus ybbr acceptor peptide […] was N-terminally labeled with Black Hole Quencher-2 (BHQ-2) and used in combination with rhodamine-labeled coenzyme A as a co-substrate.
Inhibition of Sfp-PPTase was detected by recording the fluorescence intensity change over a 30-minute reaction period at a 525 nm excitation and 598 nm emission. Reagents were supplied by Michael Burkart and Timothy Foley, University of California at San Diego.
This BioAssay deposition is for validation of the developed Sfp-PPtase assay.
Assay Buffer: 50 mM Hepes-Na pH 7.6, 10 mM MgCl2, 0.01% Nonidet P-40, and 0.01% BSA.
3 uL of Sfp-PPTase enzyme (final concentration 15 nM) and 1 uL of substrate mixture (final concentration for rhodamine-CoA and BHQ-2-YbbR 5 uM and 12.5 uM, respectively) dispensed in columns 1, 2, 5 - 48. Columns 1 and 2 used to generate neutral control (uninhibited reaction)
Three uL of reagents, consisting of buffer (in columns 3 and 4 as negative control) and Sfp-PPTase (in columns 1, 2, 5 - 48) were dispensed into 1,536-well Greiner black solid bottom plate. Compounds (23 nL) were transferred via Kalypsys pintool equipped with 1,536-pin array. The plate was incubated for 15 min at room temperature, followed by the addition of 1 uL substrate to start the reaction. The plate was then centrifuged at 1000 rpm for 15 seconds, and the fluorescence intensity recorded on a ViewLux High-throughput CCD imager (Perkin-Elmer) using standard BODIPY optics (525 nm excitation and 598 nm emission). The plate was then incubated for 30 minutes, and a second read on the ViewLux was performed. The fluorescence intensity difference over the 30-minute period was used to calculate the respective reaction rate for each well.
Turning to `COc1ccc(Cl)cc1-n1c(=S)sc2c(=O)n(-c3ccc(F)cc3)c(SCC(=O)O)nc21`, the Potency is 14.1 µM (active).

Take `CC/C(C)=N/Nc1nc2sc3c(c2c(=O)[nH]1)CC(C)(C)OC3`: the Potency was 39.8 µM (active). Consider `CCC(CC)c1nnc(NC(=O)c2nn(C)c(=O)c3ccccc23)s1`, for which the largest response in the series, negative = inhibition was 10.8%. In the case of `CCC(c1nnnn1Cc1ccco1)N(Cc1cc2cc(OC)ccc2[nH]c1=O)C1CCCCC1` (stereo unspecified), the Potency is 3.55 µM (active). In the case of `COc1ccc(N2CCN(Cc3ccc(Br)s3)CC2)cc1`, the Potency was 39.8 µM (active). Regarding `CC(C)C(=O)Nc1ccc(C(=O)NNC(=O)c2cccs2)cc1`, the largest response in the series, negative = inhibition is -14.7%.

`Cc1ccc(/C=C2\SC(=S)N(CCC(=O)Nc3ccc(O)cc3)C2=O)cc1`: the largest response in the series, negative = inhibition was 15.8%. For `CCCc1c(C(=O)N/N=C(\C)CCc2ccc(OC)cc2)nnn1-c1nonc1N`, the largest response in the series, negative = inhibition was 10.3%. On the same count and under the same terms, the result for `CC(=O)Oc1cccc(C(=O)Nc2ccccc2NC(=O)c2cccc(OC(C)=O)c2)c1` reads 11.7%; that for `Cc1ccc(C(=O)CNc2ccc(F)cc2)cc1`, -8.3%; that for `CC(=O)Nc1ccc(N2C(=O)CC(Sc3nccc(C)n3)C2=O)cc1` (stereo unspecified), 11.7%. For the molecule `COc1cc(Cl)c(C)cc1NC(=O)CSc1nnc(-c2cccnc2)n1Cc1ccco1`, the largest response in the series, negative = inhibition was -18.1%. On the same count and under the same terms, with `COc1ccc(OCc2n[nH]c(=S)n2N)cc1` the figure was -87.4%. The same measure, in the same setting: the result for `Cc1c(Cl)cccc1NC(=O)NCCCN1CCCC1=O` reads 4.97%; that for `O=C(Nc1ccc(S(=O)(=O)Nc2nccs2)cc1)c1cccc(S(=O)(=O)N2CCOCC2)c1`, 10%. Turning to `CCOC(=O)[C@H]1[C@H]2COc3cc(OC)ccc3[C@@H]2N2C(=O)N(c3ccc(Br)cc3)C(=O)[C@@]12C`, the largest response in the series, negative = inhibition is 5.98%. On the same count and under the same terms, the result for `Cc1ccc(CS(=O)(=O)c2ncc(Cl)c(C(=O)Nc3nnc(C)s3)n2)cc1` reads -13.2%; that for `COCCCNC(=O)C1CC(=O)N(CCc2ccccc2)C1` (stereo unspecified), 9.12%. Same read-out and setting: the result for `CCn1c(C)c(C)c2cc(C(=O)N3CCN(c4cccc(C)c4C)CC3)ccc21` reads -24.3%; that for `COc1ccc(CNc2ncncc2-c2ccccc2OC)c(OC)c1`, -6.24%. As for `CCOC(=O)C1CCN(C(=O)C2CCCN(S(=O)(=O)c3ccc(OC)c(Cl)c3)C2)CC1` (stereo unspecified), the largest response in the series, negative = inhibition is 3.96%. Take `COc1cc(CN2CCCN(C)CC2)c([N+](=O)[O-])cc1OC`: the largest response in the series, negative = inhibition was 5.29%. In the case of `Cc1nc(C)c(-c2csc(NCCc3ccccc3)n2)s1`, the Potency is 50.1 µM (active).

Regarding `CC(=O)c1c(C)[nH]c(=S)c(C#N)c1-c1ccc(F)cc1`, the Potency is 44.7 µM (active). Regarding `S=C(NCc1ccc2c(c1)OCO2)NCc1ccco1`, the Potency is 39.8 µM (active).

On to `C#CCOc1ccc(/C=C2/C(=O)NN(c3ccccc3)C2=O)cc1OC`, for which the largest response in the series, negative = inhibition is 8.7%. Turning to `COc1ccc2[nH]c3c(C)c4cc[n+](C)cc4c(C)c3c2c1`, the largest response in the series, negative = inhibition was -11.7%. Take `Cc1cccc(NC(=O)/C(=C\c2ccco2)NC(=O)c2ccccc2)c1`: the Potency was 50.1 µM (active). Regarding `COc1ccc(NC(=O)CC(NC(C)c2ccccc2)C(=O)O)cc1` (stereo unspecified), the largest response in the series, negative = inhibition was -9.65%. Still for that read-out and setting: the result for `O=C1CC(N2CCN(c3ccc(F)cc3)CC2)C(=O)N1c1ccccc1` (stereo unspecified) reads 0.505%; that for `O=C(CCCN1C(=O)/C(=C/c2cccs2)SC1=S)Nc1ccc(O)cc1`, -1.57%. Still for that read-out and setting: the result for `CCCn1nc(NC(=O)C(C)C)c2cc3cc(OC)ccc3nc21` reads 4.66%. In the case of `CCCCn1c(=S)[nH]c2ccccc2c1=O`, the largest response in the series, negative = inhibition is 8.99%. For `c1ccc(COc2ccccc2CNCc2cccnc2)cc1`, the Potency is 56.2 µM (active).

Take `CC(=O)N1CCOc2ccc(S(=O)(=O)N3CCC(C(=O)Nc4ccccc4F)CC3)cc21`: the largest response in the series, negative = inhibition was 2.67%. The same measure, in the same setting: the result for `COc1ccc(N(C(=O)c2cccnc2)S(=O)(=O)c2ccc3c(c2)n(C)c(=O)n3C)cc1` reads 20.5%. The same measure, in the same setting: with `COc1ccc(NC(=O)CSc2ccc(-c3ccco3)nn2)c(OC)c1` the figure was -27.4%. For `CC1=CCC2C(=O)N(c3cccc(C(=O)NC(C)c4ccccc4)c3)C(=O)C2C1` (stereo unspecified), the largest response in the series, negative = inhibition is 5.16%. Same read-out and setting: with `NC(=O)c1nsc(C(=O)N(CCCN2CCOCC2)C(C(=O)NC2CCCCC2)c2ccc(Cl)cc2)c1N` (stereo unspecified) the figure was 15%; with `CC(C)c1ccc(NC(=O)[C@@H](NC(=O)N2CC(=O)Nc3ccccc32)C(C)C)cc1`, 4.22%; with `C[C@]12CC[C@@H]3C(=CCc4cc(O)ccc43)[C@@H]1CCC2=O`, -11.9%. On the same count and under the same terms, the result for `CCCn1nnnc1NCc1ccc(OC)cc1` reads 10.3%. Turning to `CCCN(CCc1ccccc1)C1CCc2c(O)cccc2C1` (stereo unspecified), the largest response in the series, negative = inhibition was 21.2%. For the molecule `CCCCC(CC)CNC(=O)C(=O)C1C(=O)Nc2ccccc21` (stereo unspecified), the largest response in the series, negative = inhibition is 22%. Still for that read-out and setting: with `c1coc(CNc2ncnc3ccccc23)c1` the figure was 8.96%; with `Cn1c(CNC(=O)c2ccccc2F)nnc1SCc1ccc(F)cc1`, -14.5%.

The record behind these values is PubChem BioAssay AID1490 (National Center for Advancing Translational Sciences (NCATS), 2009).
